Drawing on PubChem BioAssay AID837 (The Scripps Research Institute Molecular Screening Center, 2007), this text covers outcome for 10 compounds.

Each structure is given as a SMILES string. Active and inactive are the calls of the source.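 Rule for the calls: active = relative FRET score above 0.01, or acceptor fluorescence over 30% below the sample-well median; inactive = the rest.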

Chain of Protein Rev (Human immunodeficiency virus type 1 group M subtype B (isolate WMJ22)) (P05866 whole entry, looked up): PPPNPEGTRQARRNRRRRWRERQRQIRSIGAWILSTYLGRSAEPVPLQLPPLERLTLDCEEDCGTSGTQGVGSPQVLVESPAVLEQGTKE

The assay concerns the target Protein Rev (Human immunodeficiency virus type 1 group M subtype B (isolate WMJ22)) (UniProt P05866). Put plainly: disruptors of Rev peptide-RRE RNA complex – biochemical, FRET, acceptor and relative FRET calls, confirmation (AID 837).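 Note: relative FRET combines rise in Cy5 acceptor with fall in fluorescein donor.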 The conditions noted are these: Fl-Rev peptide / Cy5-RRE RNA FRET, 1536-well; at 8 µM.
As for `CN1C2CCC1CC(OC(=O)c1cc(Cl)cc(Cl)c1)C2` (stereo not given), the call was inactive.
Turning to `CNCC(O)c1cccc(OC(=O)c2ccccc2C)c1` (stereo not given), the compound was called inactive.
To `COc1ccc(CCNCc2ccc(SC)cc2)cc1` belongs “inactive”; to `CC(NC1CCCCC1)C(O)C12CC3CC(CC(C3)C1)C2` (stereo not given), “inactive”.
The result for `COc1ccc(CCC(C)NCCc2ccccc2)cc1` (stereo not given) reads “inactive”; that for `Cc1ccc(-c2nc(N(C)C3CCN(C)CC3)c3ccccc3n2)cc1`, “inactive”; that for `OC(Cc1ccccc1)(c1ccccc1)C1CN2CCC1CC2` (stereo not given), “inactive”.
With `COc1ccc(CCNC(C)CCc2ccc(OC)cc2)cc1` (stereo not given), the call was active.
The result for `c1ccc(C(OCCN2CCNCC2)c2ccccc2)cc1` reads “inactive”.
The result for `CC1CCC(NCCc2ccc3c(c2)OCO3)CC1` (stereo not given) reads “inactive”.
